The results in this text go back to PubChem BioAssay AID488777 (Sanford-Burnham Center for Chemical Genomics, 2010).

Structures are written as SMILES. Values without a mark were called inactive. How the calls were made is not given here.

This assay is described as follows: assay artefact check, AlphaScreen readout interference – biochemical, artefact control for SUMOylation inhibitor project, SAR follow-up (AID 488777). The conditions noted are these: purified counter-screen enzymes, TR-FRET, 60 min. Background: Alpha assays give light when donor and acceptor beads are brought close together.

As usually defined, the IC50 is the concentration that inhibits the measured activity by half. On to `CCCCNC(=O)c1c(NC(=O)c2ccccc2)n(Cc2ccccc2)c2nc3ccccc3nc12`, for which the IC50 was more than 100 µM.
